Laboratory results: PubChem BioAssay (NCI)
Where “and” joins values, the source holds several entries; their conditions need not be identical. Equal values may be shown once. The panel holds about 79,000 compounds, 15% with a hit somewhere; the sample as a whole holds those more often. A number with no mark means an inactive call. Calls of active or inactive are those of the source. No stated cut-off is given here; in the data, active means growth inhibition above about 70%; inactive means the rest.

What was measured:
[1] = NCI Yeast Anticancer Drug Screen. Data for the rad50 strain (AID 155);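 further: 0% = growth of vehicle-only cultures of the same strain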; settings: S. cerevisiae rad50 strain growth inhibition, stronger effect = higher value; at 50.0 µM unless noted
Procedure, shortened: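 A DNA repair-deficient yeast mutant serves as the test organism; compound-induced growth inhibition is calculated against vehicle-treated cells.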

[2] = NCI Yeast Anticancer Drug Screen. Data for the mec2-1 strain (AID 157); settings: S. cerevisiae mec2-1 strain, stronger effect = higher value; at 50.0 µM unless noted
Procedure, shortened: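 Growth inhibition is read against vehicle-treated controls after compound exposure of the mec2-1 yeast strain, which is defective in DNA damage repair or cell cycle control.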

[3] = NCI Yeast Anticancer Drug Screen. Data for the sgs1 mgt1 strain (AID 161);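 further: 0% = growth of cultures given vehicle only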; settings: S. cerevisiae sgs1 mgt1 strain, stronger effect = higher value; at 50.0 µM unless noted
Procedure, shortened: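 This yeast growth screen uses a strain with defined DNA-repair lesions; compound-treated growth is compared with vehicle-treated growth.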

[4] = NCI Yeast Anticancer Drug Screen. Data for the cln2 rad14 strain (AID 165);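 further: 0% = growth equal to vehicle treated cultures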; settings: S. cerevisiae cln2 rad14 strain, stronger effect = higher value; at 50.0 µM unless noted
Procedure, shortened: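 Growth inhibition, relative to vehicle-treated controls, is the read-out. The test organism is a yeast strain with defined genetic alterations, cln2 rad14.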

[5] = NCI Yeast Anticancer Drug Screen. Data for the mlh1 rad18 strain (AID 175); settings: S. cerevisiae mlh1 rad18 strain growth inhibition, stronger effect = higher value; at 50.0 µM unless noted
Procedure, shortened: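 Cells of a genetically altered yeast strain, deficient in DNA damage repair, were treated with compound. Their growth was then compared with that of vehicle-treated cultures to give inhibition.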

[6] = NCI Yeast Anticancer Drug Screen. Data for the bub3 strain (AID 167); settings: S. cerevisiae bub3 mutant strain, stronger effect = higher value; at 50.0 µM unless noted
Procedure, shortened: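 Inhibition values come from growth of compound-treated mutant yeast normalised to vehicle-treated controls.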

SMILES	growth inhibition [1]	growth inhibition [2]	growth inhibition [3]	growth inhibition [4]	growth inhibition [5]	growth inhibition [6]
Cc1ccc(C(=O)OCC(C)C)s1	-6.6%	1.35%	-25.8%	-40.8%	13.4%	
CC(C)=CCCC(C)CCOc1cccc(C)c1 (stereo not drawn)	3.65%	8.3%		-37.5%		11.6%
O=C(NC(CSC(c1ccccc1)(c1ccccc1)c1ccccc1)C(=O)O)OC(c1ccccc1)c1ccccc1 (stereo not drawn)	91.5% (active)	95.6% (active)	96.5% (active)	89% (active)	96.5% (active)	
CCOP(=O)(C/C(=N/NC(C)(C)C)C(=O)Nc1nc2ccc(C)cc2s1)OCC	-14%	3.7%	-26.1%	-30.4%	-18.6%	
OC1CSc2nc3ccccc3n2C1 (stereo not drawn)	17.6%	9.25%	12.3%	9.7%	38.9%	
COc1ccc(C(=O)C(=O)c2ccccc2Cl)cc1	11.4%	14.9%	9.55%	13.3%	10.9%	
Cc1ccccc1OC(=O)Oc1ccccc1C	8.7%	-2.6%	4.8%	1%	21.9%	
O=C1C(CN2CCCC2)CCCC1CN1CCCC1 (stereo not drawn)	-3.2%	-29.4%	-40.1%	2.15%	-10.1%	
O=C(O)C1Oc2cc3ccccc3cc2O1	30.4%	16.4%	19.8%	20.3%	24.5%	
O=C(O)C1C2CC=CCC21 (stereo not drawn)	13.4%	4.5%	11.8%	8.85%	16.6%	
CC(=O)OCC1OC(OC(C)=O)C(NC(=O)c2ccccc2)C(OC(C)=O)C1OC(C)=O (stereo not drawn)	-2.1%	-3.45%	-3.5%	-20.6%	-1.5%	
CC1=CC(C)(C)N(C)C(N)=N1	-4.45%	-3.1%	-5.3%	-43.2%	-1.75%	
Cn1c([N+](=O)[O-])cnc1CSc1nc(-c2ccccc2)no1	17.9%	1.8%	33.8%	-1.1%	33.1%	
CC(C)(C)C(C(=O)O)C(=O)O	11.2%	8%	0.45%	-7.4%	13.6%	
O=C(O)c1ccc(NCO)cc1	7.05%	5.15%	-13.2%	33.7%	7.85%	
CC(=O)Oc1ccccc1C(=O)N(N)CCSc1ccc(Cl)cc1	-0.45%	1.15%	11.2%	-32.2%	-1%	
c1ccc(C2Cc3ccccc3C2c2ccccc2)cc1 (stereo not drawn)	9.85%	11%	22.8%	-17.8%	-13.3%	
O=C1OCCOCCOCCOCCOCCOC(=O)c2cccc1n2	18.1%	12.2%	20.4%	18.1%	16.1%	
O=C1c2cccc3cc([N+](=O)[O-])cc(c23)C(=O)N1C(CO)(CO)CO	29.9%	12.6%	30.1%	27.5%	-4.45%	
CCCCCCC(C)OB(OC(C)CCCCCC)OC(C)CCCCCC (stereo not drawn)	-27.6%	-49%	-0.8%	13.8%	-0.85%	

SMILES	growth inhibition [1]	growth inhibition [2]	growth inhibition [3]	growth inhibition [4]	growth inhibition [5]	growth inhibition [6]
NC(=O)C1CC1	-9.4%	2.25%	-9.7%	-7.7%	-4%	
O=C(NCCOC(=O)OCCNC(=O)NC1CCCCC1)NC1CCCCC1	-12.8%	-30%	0.9%	4.1%	-13.5%	
C/C=C(/I)CBr	28.4%	1.1%		3.05%		12.2%
O=C(O)CCC1NC(/C(=C/c2ccccc2O)NC(=O)c2ccccc2)OC1=O (stereo not drawn)	-0.75%	-8.1%		-19.1%	-16.1%	-8.25%
O=C1c2ccccc2C(=O)N1/N=[N+](\[O-])c1ccccc1	3.55%	0.3%		7.3%	40.8%	25.3%
CSc1ncc(C(N)=O)c(N)n1	-2.05% and 12%	3.5% and -12.9%		-38% and -12.4%	2.45% and 13.2%	-6.7% and -12.6%
Nc1ccccc1S(=O)(=O)Nc1ccccc1	30.9%	18.9%		-10.3%	21.4%	-28.4%
C(=C1CCCCC1)c1ccccn1	-9.2%	24.9%		-23.3%	-24.9%	-18.8%
Cc1ccc([N+](=O)[O-])cc1N	31%	25.4%		23.2%	14.7%	17.1%
C/C(=N\NC(N)=O)C1(O)CCCCC1	-15.3%	-26.7%		4.45%	-11%	-19.1%
Cc1ccc(OCC(=O)N2N=C(c3ccccc3)CC2(O)c2ccccc2)cc1 (stereo not drawn)	-7.6%	-41.9%		-15.6%	-24.2%	0%
O=C(COc1ccc(Cl)cc1)N1CCN(C(=O)COc2ccc(Cl)cc2)c2ccccc21	11.7%	3.05%		11.1%	-1.05%	11.6%
C[n+]1cn(-c2nc3ccccc3nc2[N-]S(=O)(=O)c2ccccc2)c2ccccc21	-0.2%	-5.7%		-18.4%	-38.5%	-20.1%
COc1cc2cnc3c4cc(OC(C)C)c(OC)cc4ccc3c2cc1OC	-10%	-15.3%		5.75%	-29.4%	-5.3%
Cc1cn(C2CC(OP(=O)(O)OCC3OC(n4ccc(N)nc4=O)C(O)C3O)C(CO)O2)c(=O)[nH]c1=O (stereo not drawn)	7.55%	1.5%		13.7%	-74.2%	-23.6%
CC(C)(C)CNCCO	-2.45%	-23.4%		-7.5%	-6.3%	-7.55%
O=C(Cc1ccccc1)NCCCN(CCCCN(CCCNC(=O)Cc1ccccc1)C(=O)OCc1ccccc1)C(=O)OCc1ccccc1	-11.9%	-11.6%		-7.4%	-27.6%	-0.85%
CC1CCC2C(C)C(=O)OC2C2(C)C(=O)C=CC12 (stereo not drawn)	11.9%	-12.3%		22.6%	-27.4%	2.7%
Cc1ccc(NC(=O)CC/C(CC(=O)C(C)(C)C)=N/NC(=O)c2cc3ccccc3cc2O)cc1C	27.9%	21.1%		-0.35%	14.8%	28.4%
